About 3,000 (0.81%) of roughly 370,000 compounds were called active.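 The calls were made as follows: active = activity above about 14% (limit read from the data; passing the limit was not always enough); inactive = the rest.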 Shown is part of a subset that was picked to be rich in actives.

The target of this assay is Nuclear receptor subfamily 1 group D member 1 (Homo sapiens) (UniProt P20393). In words: Rev-erbα–DNA interaction modulation – biochemical, FITC-DNA, fluorescence polarization, uHTS, primary screen (AID 1259318).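 Also: 0% = DMSO wells with 35 nM protein and 100% = DMSO wells with 750 nM protein.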 The settings on record: Rev-erbα–FITC-DNA binding, 90 min, at 10 µM, stronger effect = higher value. A general note: In fluorescence polarisation assays a small probe gives low polarisation when free and higher when bound to something large.
Chain of Nuclear receptor subfamily 1 group D member 1 (Homo sapiens) (P20393 whole entry, looked up): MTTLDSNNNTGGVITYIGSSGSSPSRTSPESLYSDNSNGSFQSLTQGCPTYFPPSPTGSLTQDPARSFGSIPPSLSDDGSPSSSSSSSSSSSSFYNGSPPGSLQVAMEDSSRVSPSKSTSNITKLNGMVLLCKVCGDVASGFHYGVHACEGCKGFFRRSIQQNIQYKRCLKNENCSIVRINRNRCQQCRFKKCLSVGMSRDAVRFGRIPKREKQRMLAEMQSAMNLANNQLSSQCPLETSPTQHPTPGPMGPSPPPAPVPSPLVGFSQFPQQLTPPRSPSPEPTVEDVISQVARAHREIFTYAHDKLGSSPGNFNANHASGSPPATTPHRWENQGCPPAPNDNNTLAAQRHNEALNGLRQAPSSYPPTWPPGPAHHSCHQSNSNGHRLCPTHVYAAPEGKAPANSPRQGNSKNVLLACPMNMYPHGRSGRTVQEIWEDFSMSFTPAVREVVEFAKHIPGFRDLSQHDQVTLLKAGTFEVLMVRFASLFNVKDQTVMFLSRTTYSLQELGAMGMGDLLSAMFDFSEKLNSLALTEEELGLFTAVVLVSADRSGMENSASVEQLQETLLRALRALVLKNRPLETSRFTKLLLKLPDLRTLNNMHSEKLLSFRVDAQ
In the case of `CC/C(=C(/c1ccccc1)c1ccc(OCC[N+](C)(C)C)cc1)c1ccccc1`, the activity was -1.77% (inactive).

With `NC(=O)C1CCN(Cc2nc3c(Br)cc(Br)cc3c(=O)[nH]2)CC1`, the activity was -0.27% (inactive).

As to `COc1cccc(CNC(=O)[C@H]2CCCN2C(=O)[C@H]2CCCN2C(=O)C2CCCCC2)c1`, the activity is 4.65% (inactive).

Turning to `CCOc1cc(-c2cc(-c3ccc(OC)cc3)nc(N)c2C#N)ccc1O`, the activity is 31.7% (active).

For `COC(=O)CN1C(=O)C(C)(C)Oc2ccc(C(=O)Nc3cccc(OC)c3)cc21`, the activity was 6.32% (inactive).

On to `COc1cc2c(cc1NC(=O)CN1CCN(S(=O)(=O)c3ccc(F)cc3)CC1)oc1ccccc12`, for which the activity is 14.1% (active).

Turning to `COC(=O)C12C=C3CC(c4ccccc4)=C3C(=O)N1Cc1[nH]c3ccccc3c1C2` (stereo unspecified), the activity is -0.17% (inactive).

With `Cc1cc2cc3c(cc2nc1SCC(=O)Nc1c(C)cccc1C)CCC3`, the activity was 63.4% (active).

As for `C=CCn1c(CCNC(=O)c2cccs2)n[nH]c1=S`, the activity is -1.01% (inactive).

`CCc1ccc2c(c1)NC(=O)C2(C)Cc1ccc(OC(F)(F)F)cc1` (stereo unspecified): the activity was 4.7% (inactive).

For `C[C@@H]1CN([C@@H](C)CO)S(=O)(=O)c2ccc(C#Cc3cccc(F)c3)cc2O[C@H]1CN(C)S(=O)(=O)c1cn(C)cn1`, the activity was 4.67% (inactive).

Regarding `Cc1ccc(S(=O)(=O)c2c[nH]c3ccc(Cl)cc3c2=O)cc1`, the activity is 136% (active).

On to `CC(C)CCn1c(CN(C)Cc2ccccc2)nc2c1c(=O)n(C)c(=O)n2C`, for which the activity is 3.74% (inactive).

In the case of `CS(=O)(=O)Nc1cccc(C2=NN(C(=O)c3cccc(F)c3)C(c3cccs3)C2)c1` (stereo unspecified), the activity is 1.7% (inactive).

`COc1ccc(-c2noc(CCCC(=O)NC3CCCC3)n2)cc1OC`: the activity was -0.42% (inactive).

As for `COc1ccccc1N1CC(C(=O)Nc2ccc(S(=O)(=O)N3CCOCC3)cc2)CC1=O` (stereo unspecified), the activity was 2.07% (inactive).

Consider `CN1C(=O)c2ccc(C(=O)Nc3ccc(Br)cn3)cc2C1=O`, for which the activity is 73.7% (active).

As to `Cc1cccc(NC(=O)c2cc(S(=O)(=O)N3CCC4(CC3)OCCO4)ccc2F)c1`, the activity is -2.46% (inactive).

On to `COc1ccc(-c2nc3n(c(=O)c2C#N)CCS3)c(OC)c1`, for which the activity was 0.62% (inactive).

Take `O=S(=O)(c1ccccc1)N1CCC(c2nc3ccccc3o2)CC1`: the activity is -9.25% (inactive).

As for `CCOC(=O)C1=CN(Cc2ccc(Br)cc2)S(=O)(=O)N(C)C1C` (stereo unspecified), the activity is -0.38% (inactive).

Regarding `COc1ccc(C(=O)CSc2nccc(=O)[nH]2)cc1`, the activity was 2.06% (inactive).

In the case of `CCNC(=O)CC1C(=O)N(c2ccc(OC)cc2)C(=O)N1CCOC` (stereo unspecified), the activity was -2.32% (inactive).

Take `O=C(NCCCN1CCCCCC1)c1ccc(N2CCCC2=O)cc1`: the activity is -2.08% (inactive).

Take `COC(=O)C(C)Sc1ccc2nnc(-c3cccc(F)c3)n2n1` (stereo unspecified): the activity is 1.26% (inactive).

Regarding `CCCCNC(=O)CSc1nccn1Cc1ccccc1`, the activity is -5.53% (inactive).

As to `CC(C)CC(=O)Nc1cc(C(F)(F)F)ccc1N1CCOCC1`, the activity was -4.25% (inactive).

Take `CC(=O)C1=C(C)N(Cc2ccc(Cl)cc2)C(=S)NC1c1ccc(F)cc1` (stereo unspecified): the activity was 0.1% (inactive).

Regarding `COC(=O)c1cc(S(=O)(=O)N2CCN(c3cc(C)ccc3C)CC2)c[nH]1`, the activity is 11.2% (inactive).

`CC(C)NC(=O)CCCn1c(=S)[nH]c2cc3c(cc2c1=O)OCO3`: the activity was -1.56% (inactive).

As for `COc1cc(NS(=O)(=O)c2ccc(NC(=O)c3ccc(S(=O)(=O)N4CCCCC4)cc3)cc2)ncn1`, the activity was -7.53% (inactive).

In the case of `CS(=O)(=O)c1ccc(-c2nnn(CC(=O)Nc3ccc4c(c3)OCCO4)n2)cc1`, the activity was 6.46% (inactive).

As for `Cc1ccc(N(CC(=O)Nc2cc(C)cc(C)c2)S(=O)(=O)c2cccc3nonc23)cc1`, the activity is 0.18% (inactive).

`COc1cc2c(cc1NC(=O)COC(=O)/C=C/c1ccccc1)oc1ccccc12`: the activity is -1.34% (inactive).

`N#Cc1ccc(OCCCN2CCC(C(O)(c3ccccc3)c3ccccc3)CC2)c(F)c1`: the activity is 2.99% (inactive).

Consider `Cc1ccc(CS(=O)(=O)CCC(=O)NCc2ccc(F)cc2)cc1`, for which the activity was -2.15% (inactive).

Consider `CC(C)N(C(=O)Cn1c(SCC(=O)N2CCN(c3ccccc3)CC2)nc2ccccc21)C(C)C`, for which the activity was 1.23% (inactive).

Regarding `Cc1ccc(-c2nc3c(C)cc(Br)cn3c2Cc2ccccc2)cc1`, the activity was 27% (active).

Consider `CCC(C)C1(C2CCCC2)NC(=O)NC1=O` (stereo unspecified), for which the activity was 16.3% (active).

As to `COc1ccc2[nH]c(C(=O)Nc3ccccc3Cl)cc2c1`, the activity is 49.3% (active).

For `COc1ccccc1CC1(C)C(=O)Nc2ccc(OC(F)(F)F)cc21` (stereo unspecified), the activity was 51.9% (active).

Consider `Cc1nc(N2CCC(C)CC2)c2c(C)c(C(=O)Nc3cc(F)ccc3C)sc2n1`, for which the activity is 15.7% (inactive).

Consider `O=C(O)C1=CCCN(CCON=C(c2ccccc2)c2ccccc2)C1`, for which the activity was -6.65% (inactive).

As for `C/C(=N\NC(N)=S)c1ccncc1`, the activity is 0.98% (inactive).

`CCOc1ccc2cc(C#N)c(SCC(=O)OC)nc2c1`: the activity was 116% (active).

On to `CCOc1nc(-c2ccc(OC)cc2)ccc1-c1noc(-c2cc(OC)c(OC)c(OC)c2)n1`, for which the activity was 26.3% (active).

As to `CN(Cc1nc(-c2cnccn2)no1)Cc1n[nH]c2c1CCCCC2`, the activity was -2.14% (inactive).

With `Cc1ccc(CNCc2ccc3c(c2)OCO3)c(C)c1`, the activity is -1.18% (inactive).

For `COc1cccc(NS(=O)(=O)c2ccc3[nH]cc(C(=O)NCCCOC(C)C)c(=O)c3c2)c1`, the activity is 5.55% (inactive).

Regarding `CCOc1cccc(C(=O)Nc2cnn(Cc3ccccc3)c2)c1`, the activity was -1.52% (inactive).

Turning to `CC(C)NC(=O)COCc1cc(-c2ccc3c(c2)OCO3)on1`, the activity is 3.84% (inactive).

`CC1CN(C(=O)c2ccc3c(c2)OCO3)OC(c2ccccc2)O1` (stereo unspecified): the activity was 8.07% (inactive).

Turning to `Cc1ccc(S(=O)(=O)N2[C@@H](Cc3ccccc3)CO[C@H]2CC(=O)OCc2ccccc2)cc1`, the activity is -1.88% (inactive).

Regarding `CCOC(=O)c1ccc(NC(=O)c2c(N)n(C)c(=O)[nH]c2=O)cc1`, the activity was 2.83% (inactive).

As for `CO/N=C(\C(=O)N[C@@H]1C(=O)N2C(C(=O)O)=CCS[C@H]12)c1csc(N)n1`, the activity was -1.64% (inactive).

As to `O=C(CN1C(=O)COc2ccccc21)Nc1ccc(F)cc1`, the activity was -4.74% (inactive).

`COc1ccc(CCNC(=O)CSc2nnc3ccc(-c4ccncc4)nn23)cc1`: the activity is 2.33% (inactive).

`COC(=O)Cn1c(=NC(=O)c2cc(OC)c(OC)c(OC)c2)sc2cc(OC)ccc21`: the activity is 23.3% (active).

Consider `CCCc1nnc(NC(=O)CCC(=O)NC2CC2)s1`, for which the activity is -1.12% (inactive).

With `COc1ccc(CCNC(=O)CSc2nc3c([nH]2)c(=O)n(C)c(=O)n3C)cc1`, the activity was -0.29% (inactive).

Regarding `Cc1ccc(NC(=S)NNC(=O)CSc2nnc(SCc3ccccc3Cl)s2)cc1`, the activity is 3.4% (inactive).

As for `C=CCOC/C=C/C#CCN(CC=C)Cc1ccc(OC)cc1OC`, the activity is 6.98% (inactive).

Turning to `Cc1nn2cc(-c3ccc(Cl)cc3)cnc2c1Br`, the activity is 5.5% (inactive).

Turning to `CCOC(=O)c1sc(NC(=O)CCN2CCOCC2)c(C(=O)OCC)c1C`, the activity is 30.6% (active).

With `CC(C)C(C)NC(=O)COc1ncnc2ccccc12` (stereo unspecified), the activity is 1.73% (inactive).

Consider `COc1ccc(-c2nnc(SCC(=O)c3ccc4c(c3)OCCO4)o2)cc1`, for which the activity was 39.7% (active).

In the case of `CCOc1ccc(C2NC(=S)NC3=C2CCc2ccccc23)cc1` (stereo unspecified), the activity is 7.82% (inactive).

As for `CCn1c(SCC(C)=O)nc2sc3c(c2c1=O)CCCC3`, the activity was -1.07% (inactive).

In the case of `N#Cc1ccc(-c2ccc(Cl)cc2)nc1Oc1ccc(F)cc1`, the activity is 6.3% (inactive).

With `CCC1Nc2ncnc(N3CCN(c4ccccc4)CC3)c2N(Cc2ccc(Cl)cc2)C1=O` (stereo unspecified), the activity was -0.29% (inactive).

As to `COc1ccc(CCC(C)N2CCc3ccccc3C2)cc1` (stereo unspecified), the activity is 1.36% (inactive).

`O=C(CNC(=O)C12CC3CC(CC(C3)C1)C2)OCC(=O)N1CCCCC1`: the activity is -3.15% (inactive).

As to `CCC(=O)c1c(CC)c2n3c1=CC[C@H]3CC(Br)C=2` (stereo partly specified), the activity is 2.99% (inactive).

As to `COc1ccc(CNC(=O)CCC(=O)Nc2nnc(C(C)C)s2)cc1`, the activity was -2.06% (inactive).

Regarding `O=C(CSc1ccc(-c2ccc(F)cc2)nn1)Nc1ccc2c(c1)OCCO2`, the activity was -5.86% (inactive).

In the case of `Cc1ccc(SCC2=NNC(=O)C2)cc1`, the activity is -1.27% (inactive).

In the case of `CCOc1ccc(-c2nnc3ccc(SC)nn23)cc1`, the activity was 48.8% (active).

Take `CCN(CC)C(=O)CC[C@@H]1CC[C@]2(CCCN(S(=O)(=O)C3CCCCC3)C2)O1`: the activity was -2.68% (inactive).

In the case of `CC(=O)c1c(C)[nH]c(C(=O)OCC(=O)NCCC(C)C)c1C`, the activity is 4.11% (inactive).

For `COc1ccc(CNC(=O)CN2CCC(n3nnc4cc(F)ccc43)CC2)cc1`, the activity was 0.03% (inactive).

On to `COc1ccc(-c2csc(NC(=O)c3ccc(N4C(=O)CCC4=O)cc3)n2)cc1OC`, for which the activity is 19.3% (active).

Turning to `CC(=O)N1CCCN(C2=Nc3ccccc3Sc3ccccc32)CC1`, the activity is -0.32% (inactive).

Regarding `COc1ccc(C(=O)OCc2cc(=O)n3ccsc3n2)cc1F`, the activity is 3.21% (inactive).

`CC(C)(C)c1ccc(S(=O)(=O)N2CCN(C(=O)c3ccc4c(c3)C(=O)N(Cc3ccncc3)C4=O)CC2)cc1`: the activity was -6.31% (inactive).

In the case of `O=[N+]([O-])c1ccc(NCCCO)c(C(F)(F)F)c1`, the activity was -1.69% (inactive).

`O=c1cc(N2CCCCC2)c(-c2ccccc2)nn1Cc1cccc(F)c1`: the activity is 30.7% (active).

Turning to `N#Cc1cccc(NC(=O)COC(=O)c2ccccc2C(=O)c2ccc(Cl)c([N+](=O)[O-])c2)c1`, the activity is 3.08% (inactive).

As to `O=C(COC(=O)c1cc([N+](=O)[O-])ccc1NCc1ccccc1)NC1CCCCC1`, the activity was -4.56% (inactive).

`O=C(CCc1ccc(S(=O)(=O)N2CCOCC2)cc1)Nc1ccc2ccccc2c1`: the activity is -2.19% (inactive).

For the compound `COc1ccc(CNC(=O)C2CCN(C(=O)c3ccccc3)CC2)cc1`, the activity is 1.27% (inactive).

For `COc1ccc(-c2c(C#Cc3ccsc3)c3cc(-c4ccc(CN5CCOCC5)cc4)ccc3n2C)cc1`, the activity was 3.65% (inactive).

These data come from PubChem BioAssay AID1259318 (Sanford-Burnham Center for Chemical Genomics, 2017).
